{"source": "PubChem BioAssay AID1851", "about": "(National Center for Advancing Translational Sciences (NCATS), 2009)", "note": "Among all 16,000 compounds or so, about 5,700 (36%) were called active. Another 24% or so got no clear call; they are omitted. Some of the results follow. A number with no mark means an inactive call. The call rests on the fitted dose curve; in most records, active means well fitted curve in the direction sought with a large enough effect; inconclusive means small, poorly fitted or top-dose-only effect, or effect the other way; inactive means no such curve, though single readings can be large or run the other way. On the % scale 0 is the no-effect control and ±100 the full control effect."}
{"target": "Cytochrome P450 1A2 (Homo sapiens) (UniProt P05177)", "sequence (P05177 whole entry, looked up)": "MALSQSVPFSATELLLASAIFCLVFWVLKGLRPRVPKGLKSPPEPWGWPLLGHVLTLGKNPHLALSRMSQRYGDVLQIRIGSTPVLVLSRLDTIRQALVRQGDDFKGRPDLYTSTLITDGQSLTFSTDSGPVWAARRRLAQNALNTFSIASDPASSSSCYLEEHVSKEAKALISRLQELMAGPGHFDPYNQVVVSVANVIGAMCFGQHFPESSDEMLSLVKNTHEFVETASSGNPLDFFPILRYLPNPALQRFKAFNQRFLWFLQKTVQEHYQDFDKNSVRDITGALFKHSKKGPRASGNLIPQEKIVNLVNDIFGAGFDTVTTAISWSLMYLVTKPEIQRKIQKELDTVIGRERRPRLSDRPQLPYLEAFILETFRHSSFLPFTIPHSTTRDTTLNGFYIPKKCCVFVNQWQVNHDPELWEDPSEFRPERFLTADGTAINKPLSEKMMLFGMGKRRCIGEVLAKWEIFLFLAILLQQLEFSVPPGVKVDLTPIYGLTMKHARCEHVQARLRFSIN", "test": "Cytochrome panel assay with activity outcomes", "details": "recombinant CYP, pro-luciferin dealkylation, luminescence, p450-cyp1a2; series mostly up to 57.1 µM; activity, negative = inhibition: at the top concentration"}
{"molecule": "CCCNC(=O)c1cc2c(C(F)(F)F)nn(C)c2s1", "AC50": "0.794 µM (active)"}
{"molecule": "O=C(O)CSCNC(=O)CC12CC3CC(CC(C3)C1)C2", "activity, negative = inhibition": "-1.39%"}
{"molecule": "c1ccc(CSc2nnc3c4ccccc4c4ccccc4c3n2)cc1", "AC50": "0.2 µM (active)"}
{"molecule": "CN(C)S(=O)(=O)Oc1ccsc1C(=O)Nc1ccc(Cl)cc1", "AC50": "0.891 µM (active)"}
{"molecule": "CCCCCCCCCCCCCCCC(=O)NC(C)C", "activity, negative = inhibition": "-6.69%"}
{"molecule": "CCNc1ncc2nc(-c3ccccc3)c(=O)n(C)c2n1", "AC50": "0.398 µM (active)"}
{"molecule": "CC(C)OCCCN1C(=O)c2ccccc2C1C(=O)NC1CCCCC1", "note": "(stereo not given)", "activity, negative = inhibition": "-5.24%"}
{"molecule": "O=C1NC(=O)C(c2ccccc2)(c2ccccc2)N1", "activity, negative = inhibition": "-10.8%"}
{"molecule": "Cn1nc(C(=O)NC2CCCCC2)c2ccccc2c1=O", "AC50": "12.6 µM (active)"}
{"molecule": "N#Cc1ccc(-c2ccc(F)cc2)nc1Oc1ccc(Cl)c(Cl)c1", "AC50": "1 µM (active)"}
{"molecule": "C#C[C@H](N)CCC(=O)O", "activity, negative = inhibition": "-0.402%"}
{"molecule": "O=C(Nc1nnc(COc2ccc(Cl)cc2)s1)c1ccc([N+](=O)[O-])cc1", "activity, negative = inhibition": "8.11%"}
{"molecule": "CCOC(=O)c1c(C)nc2c(c1-c1ccccc1)C(=O)CCC2", "AC50": "0.282 µM (active)"}
{"molecule": "Cc1cc(C)n2c(SCC(=O)N(C)C3CCS(=O)(=O)C3)nnc2n1", "note": "(stereo not given)", "activity, negative = inhibition": "-4.17%"}
{"molecule": "O=C(COC(=O)COc1ccccc1)Nc1ccc(OC(F)(F)F)cc1", "AC50": "20 µM (active)"}
{"molecule": "Cc1cc(Cl)ccc1Oc1ncnc2oc(-c3ccccc3)cc12", "AC50": "3.16 µM (active)"}
{"molecule": "O=C(O)/C=C\\c1ccc(O)c(O)c1", "activity, negative = inhibition": "0.538% [at 25.6 µM]"}
{"molecule": "Cc1cc(NC(=O)C2CCCC2)n(-c2nc3ccccc3[nH]2)n1", "AC50": "2.82 µM (active)"}
{"molecule": "CCOC(=O)C1=C(c2ccccc2)OC(N)=C(C#N)C1c1ccc(Cl)s1", "note": "(stereo not given)", "AC50": "0.398 µM (active)"}
{"molecule": "COc1ccc(O[C@H]2C=C[C@@H](c3ccccc3)O[C@H]2CO/N=C(/C)CCC(=O)OC[C@@H]2O[C@H](c3ccccc3)C=C[C@@H]2Oc2ccc(OC)cc2)cc1", "activity, negative = inhibition": "-1.91% [at 11.4 µM]"}
{"molecule": "COc1ccc(-n2c(CNC(=O)c3cc(OC)c(OC)c(OC)c3)n[nH]c2=S)cc1", "activity, negative = inhibition": "-29.2%"}
{"molecule": "Cn1c(=O)n2n(c1=O)[C@H]1[C@H](O)[C@H]3O[C@@H]3/C(=N/OC[C@@H](O)COCc3ccco3)[C@@H]1CC2", "activity, negative = inhibition": "2.55% [at 11.4 µM]"}
{"molecule": "COc1ccc(N(CC(=O)N/N=C/c2cccs2)S(=O)(=O)c2ccc(OC)c(OC)c2)cc1", "activity, negative = inhibition": "1.39%"}
{"molecule": "O=C1[C@H]2O[C@@H]2[C@@H](O)[C@H]2[C@H]1CCn1c(=O)n(Cc3cc4c(cc3Cl)OCO4)c(=O)n12", "activity, negative = inhibition": "-4.53% [at 11.4 µM]"}
{"molecule": "CC(C)/C(=N/[N+](C)(C)C)c1ccccc1", "activity, negative = inhibition": "-16.2% [at 2.29 µM]"}
{"molecule": "COc1ncc2nc(CCc3ccccc3)c(=O)n(C)c2n1", "AC50": "5.01 µM (active)"}
{"molecule": "CCNCCCNCCCNCCCNCC", "activity, negative = inhibition": "-9.81%"}
{"molecule": "CN1CCN(c2nc(-c3ccccc3C(F)(F)F)nc3ccccc23)CC1", "AC50": "10 µM (active)"}
{"molecule": "CCn1c(SCC(=O)c2ccc3ccccc3c2)nnc1-c1cccs1", "AC50": "3.55 µM (active)"}
{"molecule": "CCOC(=O)c1c(NC(=O)CSc2nnc(C)s2)sc2c1CCCCC2", "AC50": "8.91 µM (active)"}
{"molecule": "CC(=O)c1cccc(NS(=O)(=O)c2ccc(N/C=C\\C(=O)c3ccc(F)cc3)cc2)c1", "AC50": "10 µM (active)"}
{"molecule": "CCNc1ncc2nc(C)c(=O)n(CCc3ccccc3)c2n1", "AC50": "1.58 µM (active)"}
{"molecule": "CC(=O)NCCNc1ncnc2ccc(-c3c(C)noc3C)cc12", "AC50": "15.8 µM (active)"}
{"molecule": "Cc1ccccc1-c1nccc(NCc2cccs2)n1", "AC50": "0.501 µM (active)"}
{"molecule": "O=C(Nc1cccc(F)c1)N1CCC2(CC1)CCN(C(=O)c1ccco1)CC2", "activity, negative = inhibition": "-7.71%"}
{"molecule": "COc1cccc(-c2cncnc2NCc2cccs2)c1", "AC50": "1.26 µM (active)"}
{"molecule": "OC(CN1CCCCC1)CN1CCCCC1", "activity, negative = inhibition": "-1%"}
{"molecule": "NS(=O)(=O)c1ccc(N=C2C(=O)Nc3ccccc32)cc1", "activity, negative = inhibition": "-12.7% [at 2.29 µM]"}
{"molecule": "CCOc1cc(CNCCc2ccc(S(N)(=O)=O)cc2)ccc1OCc1ccc(Cl)cc1", "activity, negative = inhibition": "-17%"}
{"molecule": "COc1ccc(-n2c(=O)c(-c3cccs3)nc3cnc(OC)nc32)cc1", "AC50": "5.01 µM (active)"}
{"molecule": "CCOc1c(OC(C)=O)ccc(/C=C2\\N=C(SCC)SC2=O)c1[N+](=O)[O-]", "AC50": "0.631 µM (active)"}
{"molecule": "Nc1nc(SCCc2ccccc2)c2[nH]cnc2n1", "AC50": "3.16 µM (active)"}
{"molecule": "COc1ccc(-n2c(=O)c(-c3cccc(Cl)c3)nc3cncnc32)cc1", "AC50": "1 µM (active)"}
{"molecule": "COc1ccc(C(=O)NC(=S)NC(C)C)cc1Br", "AC50": "3.16 µM (active)"}
{"molecule": "CCOC(=O)c1nc(N)sc1C(=O)OCC", "AC50": "7.08 µM (active)"}
{"molecule": "CCCN1C2=NCCCN2c2ccccc21", "activity, negative = inhibition": "-19%"}
{"molecule": "COc1ccc(C(=O)Nc2ccc(F)cc2F)cc1OC", "AC50": "14.1 µM (active)"}
{"molecule": "FC(F)(F)c1ccc(N2CCN(c3cc(-c4ccccc4)nc4ncnn34)CC2)nc1", "AC50": "10 µM (active)"}
{"molecule": "CC[C@@H](c1ccccc1)n1c(=O)n2n(c1=O)[C@H]1[C@H](O)[C@H]3O[C@@H]3/C(=N/OC/C=C(\\C)CCC=C(C)C)[C@@H]1CC2", "activity, negative = inhibition": "-18.9% [at 11.4 µM]"}
{"molecule": "O=C(N/N=C\\c1ccc2c(c1)CCC2)c1ccccc1O", "AC50": "2 µM (active)"}
{"molecule": "COC(=O)C/C=C\\[C@@H](C)[C@@H](/C=N\\OC[C@@H](C)[C@H](OCc1ccccc1)C(C)C)OC", "activity, negative = inhibition": "-0.613% [at 11.4 µM]"}
{"molecule": "CN[C@@H]1NC(=O)c2ccccc2N1Cc1ccc(F)cc1", "activity, negative = inhibition": "-7.56% [at 2.29 µM]"}
{"molecule": "CC(CC(=O)O)(CC(=O)O)C(=O)O", "activity, negative = inhibition": "-5.85% [at 11.4 µM]"}
{"molecule": "COc1ccccc1OCC(=O)N/N=C1/SCC(=O)N1Cc1ccccc1", "AC50": "5.01 µM (active)"}
{"molecule": "Cc1cc2sc(C)[n+](CCCOS(=O)(=O)O)c2cc1C", "activity, negative = inhibition": "-10.3% [at 11.4 µM]"}
{"molecule": "COc1cccc(-c2nccc(NC3CCNCC3)n2)c1", "AC50": "6.31 µM (active)"}
{"molecule": "COc1ccc(C(=O)Nc2cccc(/C(C)=N/NC(=O)c3ccc([N+](=O)[O-])cc3)c2)cc1OC", "activity, negative = inhibition": "-13.8%"}
{"molecule": "COC(=O)c1cn(NC(=O)c2ccc(F)cc2)c(=O)c2ccccc12", "activity, negative = inhibition": "-20.8%"}
{"molecule": "C[C@@]12CCC(=O)C=C1CC[C@H]1[C@@H]2[C@@H](O)C[C@]2(C)[C@@H]1CC[C@@]2(O)C(=O)CO", "activity, negative = inhibition": "-23.6% [at 11.4 µM]"}
{"molecule": "NS(=O)(=O)c1ccc(NCc2nc3ccccc3[nH]2)cc1", "activity, negative = inhibition": "-18.8% [at 2.29 µM]"}
